Compound activity deposited in PubChem BioAssay by National Center for Advancing Translational Sciences (NCATS).
Hits are enriched below; roughly 5.9% of the tested compounds scored in any of these assays.
Gal4-VP16 FLuc: VP16 counterscreen qHTS for inhibitors of ROR gamma transcriptional activity; Drosophila S2 Gal4-VP16 UAS-luciferase, luminescence, 20 h; AID 2546, 2010; actives 3.5% (n = 310,000); Potency, µM (series often up to 53.6 µM), actives largely listed as inhibitors;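 note: Gal4-VP16 expression switched on by copper sulfate through the metallothionein promoter; nearly all actives have a fitted effect of over 50% in size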
TrxR1 inh: qHTS Assay for Inhibitors of Mammalian Selenoprotein Thioredoxin Reductase 1 (TrxR1): qHTS; Thioredoxin reductase 1, cytoplasmic (Rattus norvegicus), O89049; recombinant rTrxR1, NADPH fluorescence consumption, selenite substrate; Potency, µM (top dose mostly 114 µM), actives largely listed as inhibitors; actives 1% (n = 390,000); AID 588453, 2011; note: nearly all actives have a fitted effect of over 65% in size
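Rat TrxR1 (90 nM in the dispensed reagent) was pre-reduced with 400 uM NADPH for 5 min at room temperature, then incubated with compound for 15 min. After 400 uM selenite was added, NADPH fluorescence (Ex 340/Em 450 nm) was followed for 8 min.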
Coupling enz: qHTS Assay for Inhibitors of Fructose-1,6-bisphosphate Aldolase from Giardia Lamblia: Coupling assay counterscreen. coupling enzyme system counterscreen, AmpLite Red fluorescence. activity change, negative = inhibition, % at 58.2 µM, hits read low. actives 0.67% (n = 290,000). AID 2472, 2010; in the data active = activity change below about -30%
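Activity here indicates interference with the coupling reaction, not aldolase inhibition. Compounds at 57.5 uM final met coupling enzymes for 10 min at RT; substrate and AmpLite Red detection followed, with a 525/598 nm fluorescence read after 20 min.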
RORg inh: qHTS for inhibitors of ROR gamma transcriptional activity; Nuclear receptor ROR-gamma (Mus musculus), P51450; Drosophila S2 Gal4-RORgamma UAS-luciferase reporter, 20 h; Potency, µM (titrated, usually from 53.6 µM), usual class: inhibitors; actives 5.4% (n = 310,000); note: nearly all actives have a fitted effect of over 60% in size
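In this cell-based reporter format, copper sulfate (700 uM final) drives Gal4–ROR gamma fusion expression from a metallothionein promoter in Drosophila Schneider cells; compounds preincubated 1 hr, reporter read after 20 hr at ambient temperature.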
TrxR1 substrate: qHTS Assay for Substrates of Mammalian Selenoprotein Thioredoxin Reductase 1 (TrxR1): qHTS. actives 0.01% (n = 390,000). purified TrxR1 substrate turnover, NADPH consumption readout. Potency, µM (doses to about 114 µM). Thioredoxin reductase 1, cytoplasmic (Rattus norvegicus), O89049; note: nearly all actives have a fitted effect of over 50% in size
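Rat TrxR1, dispensed at 90 nM, was prereduced with 400 uM NADPH (final) for 5 min at ~22 deg C, then incubated with compound 15 min before 400 uM selenite. A first-read NADPH fluorescence drop versus no-compound background flagged substrates.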
GALK inhibitor: qHTS Assay for Inhibitors of Human Galactokinase (GALK) | P51570 | actives 0.007% (n = 270,000) | AID 1868, 2009 | Potency, µM (titrated, usually from 57.5 µM), usual class: inhibitors | Purified GALK, Kinase-Glo residual ATP luminescence
Target sequence (P51570 whole entry, looked up): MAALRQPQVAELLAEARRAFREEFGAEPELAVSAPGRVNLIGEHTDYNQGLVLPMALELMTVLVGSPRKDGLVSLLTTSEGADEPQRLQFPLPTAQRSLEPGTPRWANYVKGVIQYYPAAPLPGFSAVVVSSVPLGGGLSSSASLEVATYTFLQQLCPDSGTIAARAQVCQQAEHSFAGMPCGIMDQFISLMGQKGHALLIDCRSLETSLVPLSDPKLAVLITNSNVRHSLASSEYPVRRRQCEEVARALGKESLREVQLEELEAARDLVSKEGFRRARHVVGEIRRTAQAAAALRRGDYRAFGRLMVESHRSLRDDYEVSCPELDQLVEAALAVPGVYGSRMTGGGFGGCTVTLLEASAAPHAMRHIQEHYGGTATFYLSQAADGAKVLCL
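Galactose (100 uM) and ATP (35 uM) were turned over by 5 nM GALK for 1 h at RT. Kinase-Glo Plus then converted the remaining ATP into a luminescent signal.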
Of the large screens only hits and unclear results are named; the others gave an inactive call; ! = repeats disagree. Unless noted, calls come from the whole dose curve; as a rule, active = well fitted curve in the direction sought with a large enough effect; inconclusive = small, poorly fitted or top-dose-only effect, or another doubt; inactive = no such curve, though single readings can be large; an effect the other way counts as inactive or inconclusive.

COc1cccc(C(=O)NCCCNC(=O)c2cccc(OC)c2)c1	none
O=C(Nc1ccncc1)C1(c2ccccc2)CCCC1	none
O=C(NCc1cccs1)c1cc(S(=O)(=O)N2CCCCC2)ccc1Cl	RORg inh inconclusive
COc1cccc(N2CCN(C(=S)Nc3ccc(C)cc3C)CC2)c1	RORg inh 5.62µM
Cc1ccccc1OCc1nnc(SCc2cc(=O)c3ccccc3[nH]2)n1C	none (no result: Gal4-VP16 FLuc, Coupling enz, RORg inh, GALK inhibitor)
CSCCC(NS(=O)(=O)c1ccc(C)cc1)C(=O)N1CCCCCCC1 (configuration not stated)	none (no result: Gal4-VP16 FLuc, Coupling enz, RORg inh, GALK inhibitor)
Oc1ccc(Br)cc1CNn1cnnc1	none
CC(/C(O)=C(\C#N)c1nc2ccccc2n1C)N1C(=O)c2ccccc2C1=O (configuration not stated)	RORg inh inconclusive (no result: TrxR1 inh, TrxR1 substrate)
Cc1ccc2nc(-c3ccc(N4C(=NC(=O)CCC(=O)O)SC5CS(=O)(=O)CC54)cc3)sc2c1 (configuration not stated)	RORg inh inconclusive
Cc1cccc(NC(=S)NN(Cc2ccccc2)c2ccccc2)c1C	Gal4-VP16 FLuc 3.55µM, RORg inh 3.55µM
CCOCCCn1c(=N)c(C(N)=S)cc2c(=O)n3cccc(C)c3nc21	Gal4-VP16 FLuc 14µM, Coupling enz -45
CC(=O)Nc1nnc(COc2ccc(Cl)cc2)s1	none
COc1ccc(NC(C)=O)c([N+](=O)[O-])c1[N+](=O)[O-]	TrxR1 inh 5.01µM (no result: Gal4-VP16 FLuc, Coupling enz, RORg inh, GALK inhibitor)
COc1ccc(NC(=S)NC2CCCCC2)c(OC)c1	Gal4-VP16 FLuc inconclusive, RORg inh 3.16µM
COc1ccccc1-n1c(SCC(=O)Nc2cccc(C(=O)O)c2)nnc1-c1ccccc1C	none
Cc1ccc(/C=N/NC(=O)c2csc(C)c2)o1	none
O=C(O)c1cc2c(ccc3ccccc32)oc1=O	none (no result: TrxR1 inh, TrxR1 substrate)
CC1CN(N=Cc2ccc([N+](=O)[O-])o2)C(=N)O1 (configuration not stated)	TrxR1 inh 35µM (no result: Gal4-VP16 FLuc, Coupling enz, RORg inh, GALK inhibitor)
Cc1ccc(NC(=S)NNC(=O)C2CC2c2ccc(C)cc2)cc1 (configuration not stated)	Gal4-VP16 FLuc inconclusive, TrxR1 inh inconclusive, RORg inh 11.2µM
Cc1ccc(-c2noc(C3CCCN(C(=O)c4ccc(F)cc4F)C3)n2)cc1 (configuration not stated)	Gal4-VP16 FLuc inconclusive, RORg inh inconclusive
C/C(=N/NC(=O)c1ccncc1)c1cc2ccc(O)cc2oc1=O	none
CNC(=S)N1N=C(c2ccccc2)CC1c1ccccc1Cl (configuration not stated)	RORg inh 17.8µM
O=C(Nc1ccccc1F)c1nc(S(=O)(=O)Cc2ccccc2F)ncc1Cl	TrxR1 inh 1.6µM (no result: Gal4-VP16 FLuc, Coupling enz, RORg inh, GALK inhibitor)
COc1ccc2c(c1)nc(N)n2Cc1ccccc1	Gal4-VP16 FLuc inconclusive, RORg inh inconclusive
Clc1ccc2nc(-c3ccccc3)cn2c1	Gal4-VP16 FLuc inconclusive, RORg inh 11.2µM
CCN(C(=O)CSc1nc2cc(S(=O)(=O)N(CC)CC)ccc2o1)C1CCS(=O)(=O)C1 (configuration not stated)	none
CCONC(=O)Nc1ccccc1[N+](=O)[O-]	RORg inh inconclusive
CCCCNC(=S)NNC(=O)c1cc(C2CC2)nc2ccccc12	Gal4-VP16 FLuc inconclusive, RORg inh 6.31µM
COc1cc(C(=O)O)c([N+](=O)[O-])c(OC)c1OC	none (no result: GALK inhibitor)
O=C(c1ccc(-c2ccccc2)cc1)C1CCCN(Cc2ccncc2)C1 (configuration not stated)	RORg inh 11µM
CSc1ccccc1-c1nnc(NC(=O)Cc2ccccc2)o1	Gal4-VP16 FLuc 2.5µM, RORg inh 1µM
N/C(=N\OC(=O)c1cccc2ccccc12)c1cccc([N+](=O)[O-])c1	Gal4-VP16 FLuc inconclusive
COc1ccccc1-c1ccc(=O)n(CC(=O)NC2CCc3ccccc32)n1 (configuration not stated)	Gal4-VP16 FLuc inconclusive, RORg inh 3.5µM
CCN(c1ccccc1)S(=O)(=O)c1ccc(C(=O)Oc2ccc(C(C)=O)cc2)cc1	Gal4-VP16 FLuc 10µM, RORg inh inconclusive
O=C(C[n+]1c(Cl)cc(Cl)c2ccccc21)c1ccccc1	TrxR1 inh 71µM (no result: Gal4-VP16 FLuc, Coupling enz, RORg inh, GALK inhibitor)
CC(C)(C)NC(=O)c1ccc2c(c1)C(=O)N(C1CCCCC1)C2=O	none
Cc1c(Cl)cccc1NC(=S)NCCC(C)C	Gal4-VP16 FLuc 6.3µM, RORg inh 4.5µM
CC(=O)COc1ccc2c(c1C)O/C(=C\c1ccco1)C2=O	TrxR1 inh inconclusive, RORg inh 10µM
O=C(NC(=S)N1CCN(C2CCCCC2)CC1)c1ccccc1	Gal4-VP16 FLuc 3.16µM, RORg inh 0.891µM
COc1ccc(N2C(=O)C(Cl)=C(Oc3cccc(OC)c3)C2=O)cc1	Gal4-VP16 FLuc inconclusive, TrxR1 inh 0.447µM, RORg inh 11.2µM
CNC(=O)c1ccc2nc(-c3ccco3)c(-c3ccco3)nc2c1	TrxR1 inh 4µM (no result: Gal4-VP16 FLuc, Coupling enz, RORg inh, GALK inhibitor)
CC[C@]1(O)C[C@@H]2CN(CCc3c([nH]c4ccccc34)[C@](C(=O)OC)(c3cc4c(cc3OC)N(C=O)[C@H]3[C@@](O)(C(=O)OC)[C@H](C(=O)OC)[C@@]5(CC)C=CCN6CC[C@]43[C@H]65)C2)C1	none (no result: TrxR1 inh, TrxR1 substrate, GALK inhibitor)
c1ccc(N2CCN(c3nc4ccccc4n4cnnc34)CC2)cc1	none
COc1ccc(CCN(Cc2ccccn2)C(=S)Nc2cccc(SC)c2)cc1OC	RORg inh 10µM
O=C(Cc1ccc(Br)cc1)Nc1nc2ccccc2[nH]1	RORg inh inconclusive
CCCC(=O)Nc1nc(C)c(-c2csc(Nc3ccccc3OC)n2)s1	none
Cc1ccc(C(=O)/C=C/Nc2ccccc2C(N)=O)cc1	Gal4-VP16 FLuc 2.8µM, RORg inh 0.5µM
O=C(Nc1ccccc1)Nc1cc(OCC(F)(F)F)cc(OCC(F)(F)F)c1	Gal4-VP16 FLuc 16µM, RORg inh inconclusive
O=C(NC(=S)NCCC1=CCCCC1)c1cncc(Br)c1	Gal4-VP16 FLuc 8.9µM, RORg inh 4.5µM
O=C(CCN1C(=O)c2ccccc2C1=O)NC(=S)Nc1ccccc1Cl	Gal4-VP16 FLuc inconclusive, RORg inh inconclusive (no result: GALK inhibitor)
O=C(O)/C=C/c1ccc([N+](=O)[O-])o1	TrxR1 inh 10µM, RORg inh 11µM
